Experimental data taken from paper PMC7862700, “An all-to-all approach to the identification of sequence-specific readers for epigenetic DNA modifications on cytosine”.

What was measured:
Test in all cases: DAPPL (digital affinity profiling via proximity ligation, sequencing); 10 mM Tris-HCl pH 7.5, 50 mM NaCl, 1 mM DTT, 4% glycerol, room temperature, 30 min; GST-TFs on glutathione beads, 16-mer random dsDNA library, 0.1% formaldehyde crosslink after washing; high values mean tight binding
FEV = target: T1, FEV (Homo sapiens, UniProt Q99581 1-238); conditions: protein: recombinant; tags: N-terminal GST; dsDNA, one strand shown
T1 sequence: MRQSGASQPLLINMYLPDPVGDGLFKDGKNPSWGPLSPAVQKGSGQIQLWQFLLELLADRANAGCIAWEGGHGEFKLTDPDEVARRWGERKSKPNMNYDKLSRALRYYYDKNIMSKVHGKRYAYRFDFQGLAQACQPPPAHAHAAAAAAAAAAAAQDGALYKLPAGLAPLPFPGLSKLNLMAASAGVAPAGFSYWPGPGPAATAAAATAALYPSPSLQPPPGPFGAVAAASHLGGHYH
Outline: (§1)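 Yeast served to express human transcription factors as GST fusions, which were then captured on glutathione beads and labelled with DNA barcodes. Pooled with a tag-only sample, they were incubated with 200 nmole of a 16-mer random double-stranded DNA library for 30 min at room temperature in Tris/NaCl/DTT/glycerol buffer, washed, crosslinked with 0.1% formaldehyde, ligated by proximity, amplified by PCR and sequenced. Dividing each hexamer's read frequency for a factor by its frequency for the tag-only sample gives the binding signal.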

ETV5 = ETV5 (Homo sapiens, UniProt P41161 1-510); conditions: protein: recombinant; tags: N-terminal GST; dsDNA, one strand shown
Outline: as §1

HSF1 = HSF1 (Homo sapiens, UniProt Q00613 1-529); conditions: protein: recombinant; tags: N-terminal GST; chain copies: 3; dsDNA, one strand shown
Outline: as §1

SPIC = target: T2, SPIC (Homo sapiens, UniProt Q8N5J4 1-248); conditions: protein: recombinant; tags: N-terminal GST; dsDNA, one strand shown
T2 sequence: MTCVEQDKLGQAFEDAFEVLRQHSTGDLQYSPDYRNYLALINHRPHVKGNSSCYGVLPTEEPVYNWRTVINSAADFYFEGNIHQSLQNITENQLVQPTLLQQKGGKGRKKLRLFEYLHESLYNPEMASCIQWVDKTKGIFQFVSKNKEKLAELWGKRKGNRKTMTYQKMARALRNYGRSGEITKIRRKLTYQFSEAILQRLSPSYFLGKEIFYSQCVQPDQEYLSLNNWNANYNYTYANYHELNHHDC
Outline: as §1

ELF4 = ELF4 (Homo sapiens, UniProt Q99607 1-663); conditions: protein: recombinant; tags: N-terminal GST; dsDNA, one strand shown
Outline: as §1

ELK4 = target: T3, ELK4 (Homo sapiens, UniProt P28324-2 1-405); conditions: protein: recombinant; tags: N-terminal GST; dsDNA, one strand shown
T3 sequence: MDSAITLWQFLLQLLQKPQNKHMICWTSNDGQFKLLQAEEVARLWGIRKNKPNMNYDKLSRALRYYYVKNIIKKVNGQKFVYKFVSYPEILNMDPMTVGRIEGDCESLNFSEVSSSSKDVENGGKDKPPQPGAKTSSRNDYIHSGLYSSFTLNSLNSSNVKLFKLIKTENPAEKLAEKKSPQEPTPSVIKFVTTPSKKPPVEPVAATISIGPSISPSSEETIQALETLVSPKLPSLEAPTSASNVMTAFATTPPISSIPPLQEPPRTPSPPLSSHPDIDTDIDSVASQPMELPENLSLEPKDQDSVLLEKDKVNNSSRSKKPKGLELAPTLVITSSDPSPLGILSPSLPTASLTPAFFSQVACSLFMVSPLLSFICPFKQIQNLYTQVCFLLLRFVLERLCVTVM
Outline: as §1

ETV2 = target: T4, ETV2 (Homo sapiens, UniProt O00321 1-342); conditions: protein: recombinant; tags: N-terminal GST; dsDNA, one strand shown
T4 sequence: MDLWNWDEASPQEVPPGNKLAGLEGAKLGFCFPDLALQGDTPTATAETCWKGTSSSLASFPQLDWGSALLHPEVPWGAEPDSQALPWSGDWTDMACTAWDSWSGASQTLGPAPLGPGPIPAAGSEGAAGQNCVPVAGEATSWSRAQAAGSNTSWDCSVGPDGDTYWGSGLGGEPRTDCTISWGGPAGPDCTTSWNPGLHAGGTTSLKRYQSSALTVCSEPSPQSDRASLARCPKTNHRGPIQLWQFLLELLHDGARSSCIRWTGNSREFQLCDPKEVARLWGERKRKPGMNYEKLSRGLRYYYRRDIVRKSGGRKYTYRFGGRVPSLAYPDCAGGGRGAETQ
Outline: as §1

ELF3 = target: T5, ELF3 (Homo sapiens, UniProt P78545 1-371); conditions: protein: recombinant; tags: N-terminal GST; dsDNA, one strand shown
T5 sequence: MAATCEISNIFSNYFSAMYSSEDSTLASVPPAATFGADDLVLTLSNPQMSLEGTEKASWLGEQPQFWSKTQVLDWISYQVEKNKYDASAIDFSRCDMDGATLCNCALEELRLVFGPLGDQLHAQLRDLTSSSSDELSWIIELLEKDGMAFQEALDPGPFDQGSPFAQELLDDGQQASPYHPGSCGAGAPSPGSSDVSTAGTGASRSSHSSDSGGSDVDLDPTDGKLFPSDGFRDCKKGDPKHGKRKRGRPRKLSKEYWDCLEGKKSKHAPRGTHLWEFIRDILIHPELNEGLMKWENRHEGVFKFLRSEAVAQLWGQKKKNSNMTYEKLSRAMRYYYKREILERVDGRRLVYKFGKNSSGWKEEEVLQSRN
Outline: as §1

CRX = CRX (Homo sapiens, UniProt O43186 1-299); conditions: protein: recombinant; tags: N-terminal GST; dsDNA, one strand shown
Outline: as §1

ETV1 = ETV1 (Homo sapiens, UniProt P50549 1-477); conditions: protein: recombinant; tags: N-terminal GST; dsDNA, one strand shown
Outline: as §1

ERF = target: T6, ERF (Homo sapiens, UniProt P50548 1-548); conditions: protein: recombinant; tags: N-terminal GST; dsDNA, one strand shown
T6 sequence: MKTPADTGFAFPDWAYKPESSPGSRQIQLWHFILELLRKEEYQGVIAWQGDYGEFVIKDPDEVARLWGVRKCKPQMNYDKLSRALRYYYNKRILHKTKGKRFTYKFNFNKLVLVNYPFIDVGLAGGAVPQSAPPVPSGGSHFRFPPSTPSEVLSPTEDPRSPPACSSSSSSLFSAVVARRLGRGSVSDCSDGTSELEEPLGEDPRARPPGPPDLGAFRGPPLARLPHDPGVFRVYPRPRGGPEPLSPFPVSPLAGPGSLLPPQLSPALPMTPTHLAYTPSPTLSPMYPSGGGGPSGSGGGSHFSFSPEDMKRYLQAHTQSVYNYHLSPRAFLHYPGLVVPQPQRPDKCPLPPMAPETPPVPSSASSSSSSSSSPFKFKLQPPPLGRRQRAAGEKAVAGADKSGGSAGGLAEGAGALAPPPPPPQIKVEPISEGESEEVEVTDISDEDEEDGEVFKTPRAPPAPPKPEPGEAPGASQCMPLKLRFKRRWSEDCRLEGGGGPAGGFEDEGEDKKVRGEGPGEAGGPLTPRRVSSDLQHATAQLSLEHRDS
Outline: as §1

ETV3L = target: T7, ETV3L (Homo sapiens, UniProt Q6ZN32 1-361); conditions: protein: recombinant; tags: N-terminal GST; dsDNA, one strand shown
T7 sequence: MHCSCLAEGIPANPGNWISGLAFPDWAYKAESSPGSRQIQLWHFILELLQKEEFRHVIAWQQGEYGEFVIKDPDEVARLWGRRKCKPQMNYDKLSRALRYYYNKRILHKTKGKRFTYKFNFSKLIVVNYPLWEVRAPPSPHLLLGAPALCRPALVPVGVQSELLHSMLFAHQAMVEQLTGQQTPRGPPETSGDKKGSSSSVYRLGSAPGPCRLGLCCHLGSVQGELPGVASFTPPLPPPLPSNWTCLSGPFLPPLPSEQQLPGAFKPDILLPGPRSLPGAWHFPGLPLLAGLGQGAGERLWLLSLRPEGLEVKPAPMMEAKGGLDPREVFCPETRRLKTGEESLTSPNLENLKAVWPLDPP
Outline: as §1

ETS2 = target: T8, ETS2 (Homo sapiens, UniProt P15036 1-469); conditions: protein: recombinant; tags: N-terminal GST; dsDNA, one strand shown
T8 sequence: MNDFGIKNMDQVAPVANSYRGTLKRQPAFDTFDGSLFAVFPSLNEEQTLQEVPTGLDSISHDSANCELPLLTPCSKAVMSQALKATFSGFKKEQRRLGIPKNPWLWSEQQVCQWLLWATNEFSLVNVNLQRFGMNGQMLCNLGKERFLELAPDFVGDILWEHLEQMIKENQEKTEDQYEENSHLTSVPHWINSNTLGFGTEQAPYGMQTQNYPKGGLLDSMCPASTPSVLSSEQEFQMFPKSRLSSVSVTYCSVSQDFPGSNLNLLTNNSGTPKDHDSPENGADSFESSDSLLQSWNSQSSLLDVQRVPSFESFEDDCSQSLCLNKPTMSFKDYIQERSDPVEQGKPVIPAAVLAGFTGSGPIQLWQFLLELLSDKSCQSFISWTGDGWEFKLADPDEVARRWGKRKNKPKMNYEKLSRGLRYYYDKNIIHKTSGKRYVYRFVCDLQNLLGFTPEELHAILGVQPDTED
Outline: as §1

SPDEF = target: T9, SPDEF (Homo sapiens, UniProt O95238 1-335); conditions: protein: recombinant; tags: N-terminal GST; dsDNA, one strand shown
T9 sequence: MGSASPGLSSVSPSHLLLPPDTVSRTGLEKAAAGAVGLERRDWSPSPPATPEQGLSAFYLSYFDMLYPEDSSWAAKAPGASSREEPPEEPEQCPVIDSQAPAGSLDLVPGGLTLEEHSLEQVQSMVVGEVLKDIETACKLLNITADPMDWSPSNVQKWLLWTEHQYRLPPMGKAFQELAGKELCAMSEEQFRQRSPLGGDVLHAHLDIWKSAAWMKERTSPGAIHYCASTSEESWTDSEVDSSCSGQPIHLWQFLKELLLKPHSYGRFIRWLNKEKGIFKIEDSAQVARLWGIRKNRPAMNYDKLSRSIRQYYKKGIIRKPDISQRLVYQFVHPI
Outline: as §1

ETV7 = target: T10, ETV7 (Homo sapiens, UniProt Q9Y603 1-341); conditions: protein: recombinant; tags: N-terminal GST; dsDNA, one strand shown
T10 sequence: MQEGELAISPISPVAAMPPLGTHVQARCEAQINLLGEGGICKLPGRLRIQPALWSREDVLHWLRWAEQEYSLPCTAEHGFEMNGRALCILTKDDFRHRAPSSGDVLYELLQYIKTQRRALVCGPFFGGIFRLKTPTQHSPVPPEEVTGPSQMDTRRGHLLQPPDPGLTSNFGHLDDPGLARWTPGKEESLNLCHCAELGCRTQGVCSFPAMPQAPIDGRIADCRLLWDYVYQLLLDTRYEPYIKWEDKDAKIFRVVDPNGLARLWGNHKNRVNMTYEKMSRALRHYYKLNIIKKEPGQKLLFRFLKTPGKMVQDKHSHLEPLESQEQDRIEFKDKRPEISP
Outline: as §1

ELF5 = target: T11, ELF5 (Homo sapiens, UniProt Q9UKW6-2 1-255); conditions: protein: recombinant; tags: N-terminal GST; dsDNA, one strand shown
T11 sequence: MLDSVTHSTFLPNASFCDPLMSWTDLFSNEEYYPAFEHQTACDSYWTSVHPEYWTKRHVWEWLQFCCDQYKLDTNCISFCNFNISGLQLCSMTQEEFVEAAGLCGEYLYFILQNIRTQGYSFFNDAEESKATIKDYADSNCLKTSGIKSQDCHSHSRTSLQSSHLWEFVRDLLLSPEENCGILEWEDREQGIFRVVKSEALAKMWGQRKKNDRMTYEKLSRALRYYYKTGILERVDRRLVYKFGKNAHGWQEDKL
Outline: as §1

ETV3 = target: T12, ETV3 (Homo sapiens, UniProt P41162-2 1-143); conditions: protein: recombinant; tags: N-terminal GST; dsDNA, one strand shown
T12 sequence: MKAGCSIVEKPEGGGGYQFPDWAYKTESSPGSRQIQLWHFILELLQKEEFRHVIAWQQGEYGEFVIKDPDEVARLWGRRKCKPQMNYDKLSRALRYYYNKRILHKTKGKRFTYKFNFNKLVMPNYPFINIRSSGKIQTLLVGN
Outline: as §1

ETV6 = ETV6 (Homo sapiens, UniProt P41212 1-452); conditions: protein: recombinant; tags: N-terminal GST; dsDNA, one strand shown
Outline: as §1

Sequence of HSF1 (Q00613 whole entry): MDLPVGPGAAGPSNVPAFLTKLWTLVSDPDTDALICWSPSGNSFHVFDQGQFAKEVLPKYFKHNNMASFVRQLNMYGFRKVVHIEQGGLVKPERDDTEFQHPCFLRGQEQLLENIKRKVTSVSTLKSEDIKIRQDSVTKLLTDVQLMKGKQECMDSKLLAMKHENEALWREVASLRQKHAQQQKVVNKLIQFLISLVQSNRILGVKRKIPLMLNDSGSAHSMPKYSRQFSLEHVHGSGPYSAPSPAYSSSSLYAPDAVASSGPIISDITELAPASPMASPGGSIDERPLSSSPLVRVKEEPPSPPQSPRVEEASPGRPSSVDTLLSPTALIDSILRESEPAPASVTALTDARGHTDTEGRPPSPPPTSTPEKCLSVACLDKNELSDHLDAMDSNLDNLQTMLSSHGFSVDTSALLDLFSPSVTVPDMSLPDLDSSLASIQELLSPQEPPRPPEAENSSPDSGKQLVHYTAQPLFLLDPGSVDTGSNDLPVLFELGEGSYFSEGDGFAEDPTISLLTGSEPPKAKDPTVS
Sequence of ETV6 (P41212 whole entry): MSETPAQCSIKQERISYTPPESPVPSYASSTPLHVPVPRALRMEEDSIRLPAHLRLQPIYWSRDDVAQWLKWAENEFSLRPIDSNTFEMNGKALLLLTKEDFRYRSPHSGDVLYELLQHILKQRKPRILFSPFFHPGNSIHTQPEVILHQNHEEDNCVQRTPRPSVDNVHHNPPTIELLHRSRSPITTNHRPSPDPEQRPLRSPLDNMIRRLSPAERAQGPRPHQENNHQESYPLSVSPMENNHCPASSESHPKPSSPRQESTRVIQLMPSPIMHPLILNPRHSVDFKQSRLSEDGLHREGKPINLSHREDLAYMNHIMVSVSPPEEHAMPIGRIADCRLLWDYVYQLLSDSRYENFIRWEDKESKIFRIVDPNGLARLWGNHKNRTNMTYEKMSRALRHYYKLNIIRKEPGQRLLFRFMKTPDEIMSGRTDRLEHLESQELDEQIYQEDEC
Sequence of CRX (O43186 whole entry): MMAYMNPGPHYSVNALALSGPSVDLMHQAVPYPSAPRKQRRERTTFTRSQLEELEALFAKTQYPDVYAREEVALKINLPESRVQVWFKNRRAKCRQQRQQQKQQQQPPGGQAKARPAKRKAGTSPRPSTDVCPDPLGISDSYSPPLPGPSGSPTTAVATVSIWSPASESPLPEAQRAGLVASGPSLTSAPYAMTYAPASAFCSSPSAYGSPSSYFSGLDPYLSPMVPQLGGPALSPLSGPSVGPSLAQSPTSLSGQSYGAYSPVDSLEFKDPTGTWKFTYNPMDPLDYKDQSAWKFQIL
Sequence of ETV1 (P50549 whole entry): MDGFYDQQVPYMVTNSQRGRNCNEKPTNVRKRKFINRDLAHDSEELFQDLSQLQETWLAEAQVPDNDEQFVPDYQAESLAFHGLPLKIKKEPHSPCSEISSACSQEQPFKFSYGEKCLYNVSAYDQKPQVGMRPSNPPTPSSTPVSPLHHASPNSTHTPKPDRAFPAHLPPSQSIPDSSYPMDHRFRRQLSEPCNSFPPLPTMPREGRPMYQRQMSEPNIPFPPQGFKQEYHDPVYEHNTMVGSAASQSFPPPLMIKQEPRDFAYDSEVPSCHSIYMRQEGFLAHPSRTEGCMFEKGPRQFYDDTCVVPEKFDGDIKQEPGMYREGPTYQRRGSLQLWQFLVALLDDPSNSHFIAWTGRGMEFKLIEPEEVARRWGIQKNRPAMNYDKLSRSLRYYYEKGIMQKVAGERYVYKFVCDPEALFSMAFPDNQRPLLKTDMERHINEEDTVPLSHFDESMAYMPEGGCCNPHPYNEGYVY
Sequence of ETV5 (P41161 whole entry): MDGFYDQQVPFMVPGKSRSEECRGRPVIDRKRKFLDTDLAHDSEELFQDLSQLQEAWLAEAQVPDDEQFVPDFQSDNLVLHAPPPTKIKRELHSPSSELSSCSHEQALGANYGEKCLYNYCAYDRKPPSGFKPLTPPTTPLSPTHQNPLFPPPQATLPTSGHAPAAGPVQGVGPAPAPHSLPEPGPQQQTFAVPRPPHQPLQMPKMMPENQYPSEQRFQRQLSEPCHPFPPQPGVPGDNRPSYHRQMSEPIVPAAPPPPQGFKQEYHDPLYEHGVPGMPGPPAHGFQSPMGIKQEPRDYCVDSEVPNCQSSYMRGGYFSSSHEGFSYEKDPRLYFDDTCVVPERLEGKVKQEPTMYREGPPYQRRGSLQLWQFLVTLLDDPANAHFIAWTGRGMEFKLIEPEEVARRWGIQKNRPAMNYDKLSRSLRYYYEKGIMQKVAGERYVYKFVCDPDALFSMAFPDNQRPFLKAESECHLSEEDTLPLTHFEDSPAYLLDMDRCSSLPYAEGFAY
Sequence of ELF4 (Q99607 whole entry): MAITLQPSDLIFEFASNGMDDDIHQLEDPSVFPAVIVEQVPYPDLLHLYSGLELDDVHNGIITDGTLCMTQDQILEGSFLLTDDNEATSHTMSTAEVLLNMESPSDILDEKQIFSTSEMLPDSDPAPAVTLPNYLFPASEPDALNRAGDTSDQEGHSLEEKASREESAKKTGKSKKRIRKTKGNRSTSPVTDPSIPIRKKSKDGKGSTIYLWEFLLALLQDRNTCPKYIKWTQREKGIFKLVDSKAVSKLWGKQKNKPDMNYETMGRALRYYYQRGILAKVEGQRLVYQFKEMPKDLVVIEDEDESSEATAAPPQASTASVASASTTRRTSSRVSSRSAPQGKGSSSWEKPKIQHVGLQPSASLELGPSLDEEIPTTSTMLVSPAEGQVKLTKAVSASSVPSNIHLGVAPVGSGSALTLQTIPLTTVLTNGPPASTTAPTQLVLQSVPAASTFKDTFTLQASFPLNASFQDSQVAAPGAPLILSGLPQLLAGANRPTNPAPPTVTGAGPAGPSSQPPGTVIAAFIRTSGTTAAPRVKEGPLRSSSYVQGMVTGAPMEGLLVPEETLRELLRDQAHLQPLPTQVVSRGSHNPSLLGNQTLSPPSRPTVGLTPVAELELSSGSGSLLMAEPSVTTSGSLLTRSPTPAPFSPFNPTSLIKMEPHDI

Sequence	binding signal (FEV)	binding signal (ETV5)	binding signal (HSF1)	binding signal (SPIC)	binding signal (ELF4)	binding signal (ELK4)	binding signal (ETV2)	binding signal (ELF3)	binding signal (CRX)	binding signal (ETV1)	binding signal (ERF)	binding signal (ETV3L)	binding signal (ETS2)	binding signal (SPDEF)	binding signal (ETV7)	binding signal (ELF5)	binding signal (ETV3)	binding signal (ETV6)
TCATTT	1.38 fold enrichment (6-mer frequency, TF over GST control)	1.4 fold enrichment (6-mer frequency, TF over GST control)	1.14 fold enrichment (6-mer frequency, TF over GST control)	1.41 fold enrichment (6-mer frequency, TF over GST control)	1.34 fold enrichment (6-mer frequency, TF over GST control)	1.37 fold enrichment (6-mer frequency, TF over GST control)	1.5 fold enrichment (6-mer frequency, TF over GST control)	1.24 fold enrichment (6-mer frequency, TF over GST control)	1.16 fold enrichment (6-mer frequency, TF over GST control)	1.41 fold enrichment (6-mer frequency, TF over GST control)	1.37 fold enrichment (6-mer frequency, TF over GST control)	1.47 fold enrichment (6-mer frequency, TF over GST control)	1.41 fold enrichment (6-mer frequency, TF over GST control)	1.22 fold enrichment (6-mer frequency, TF over GST control)	1.37 fold enrichment (6-mer frequency, TF over GST control)	1.32 fold enrichment (6-mer frequency, TF over GST control)	1.3 fold enrichment (6-mer frequency, TF over GST control)	1.35 fold enrichment (6-mer frequency, TF over GST control)
TGGGAT	1.18 fold enrichment (6-mer frequency, TF over GST control)	1.19 fold enrichment (6-mer frequency, TF over GST control)	1.47 fold enrichment (6-mer frequency, TF over GST control)	1.17 fold enrichment (6-mer frequency, TF over GST control)	1.2 fold enrichment (6-mer frequency, TF over GST control)	1.39 fold enrichment (6-mer frequency, TF over GST control)	1.14 fold enrichment (6-mer frequency, TF over GST control)	1.12 fold enrichment (6-mer frequency, TF over GST control)	1.9 fold enrichment (6-mer frequency, TF over GST control)	1.25 fold enrichment (6-mer frequency, TF over GST control)	1.05 fold enrichment (6-mer frequency, TF over GST control)	1.15 fold enrichment (6-mer frequency, TF over GST control)	1.17 fold enrichment (6-mer frequency, TF over GST control)	1.17 fold enrichment (6-mer frequency, TF over GST control)	1.15 fold enrichment (6-mer frequency, TF over GST control)	1.2 fold enrichment (6-mer frequency, TF over GST control)	1.18 fold enrichment (6-mer frequency, TF over GST control)	1.23 fold enrichment (6-mer frequency, TF over GST control)
